Experimental data: PubChem BioAssay AID1259318 (Sanford-Burnham Center for Chemical Genomics, 2017)
Hit rate of the full screen: of about 370,000 compounds, about 3,000 (0.81%) were called active. The sample holds actives, similar compounds and a random draw of the others, so the mix is not that of the screen. Values without a mark were called inactive.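 The calls were made as follows: active = activity above about 14% (limit read from the data; passing the limit was not always enough); inactive = the rest.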

Target: Nuclear receptor subfamily 1 group D member 1 (Homo sapiens) (UniProt P20393)
Sequence (P20393 whole entry, looked up): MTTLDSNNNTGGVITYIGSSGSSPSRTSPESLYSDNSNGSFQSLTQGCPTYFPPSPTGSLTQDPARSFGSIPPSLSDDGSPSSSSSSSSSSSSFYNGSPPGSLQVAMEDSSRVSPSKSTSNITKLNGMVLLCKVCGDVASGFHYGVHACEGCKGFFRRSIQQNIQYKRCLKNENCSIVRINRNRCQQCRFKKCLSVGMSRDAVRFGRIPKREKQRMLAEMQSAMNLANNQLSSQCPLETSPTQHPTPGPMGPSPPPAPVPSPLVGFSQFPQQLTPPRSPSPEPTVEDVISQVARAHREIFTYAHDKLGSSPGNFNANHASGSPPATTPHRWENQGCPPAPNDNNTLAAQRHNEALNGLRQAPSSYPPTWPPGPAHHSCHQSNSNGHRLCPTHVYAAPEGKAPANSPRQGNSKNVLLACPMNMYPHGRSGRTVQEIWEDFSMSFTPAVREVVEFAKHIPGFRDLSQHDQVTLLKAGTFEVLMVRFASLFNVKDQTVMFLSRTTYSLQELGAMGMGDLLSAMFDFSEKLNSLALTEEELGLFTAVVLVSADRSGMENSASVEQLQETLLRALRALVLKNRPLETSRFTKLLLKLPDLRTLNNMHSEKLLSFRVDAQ
Experiment: Rev-erbα–DNA interaction modulation – biochemical, FITC-DNA, fluorescence polarization, uHTS, primary screen (AID 1259318);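 also: 0% = DMSO wells with 35 nM protein and 100% = DMSO wells with 750 nM protein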
Settings: Rev-erbα–FITC-DNA binding, 90 min, at 10 µM, active compounds read high

| Compound | activity |
| --- | --- |
| O=C(CSc1nnc(-c2cccc(Cl)c2)n1Cc1ccco1)Nc1ccc(OCc2ccccc2)cc1 | 4.77% |
| Cn1c(=O)[nH]c(=O)c2c1nc(CN(Cc1ccccc1)Cc1ccccc1)n2CCN1CCOCC1 | -1.09% |
| COc1ccc(-c2cc(-c3nnc(SCC(=O)Nc4cccc5ccccc45)n3N)[nH]n2)cc1 | -0.24% |
| CCN(CC)C(=O)CSc1nnc(-c2cnccn2)n1-c1ccc(C)cc1 | 5.46% |
| CCCNC(=O)CCc1c(C)nc2c(c(C)nn2-c2ccccc2)c1C | -3.83% |
| COc1ccc(-c2c(C)cc3oc(=O)cc(-c4ccccc4)c3c2C)cc1C=O | 18.5% (active) |
| CCC(C)NC(=O)C1c2ccccc2C(=O)N1Cc1ccccc1 (centres undefined) | -2.38% |
| CC(C)NC(=O)CCCn1c(=S)[nH]c2cc3c(cc2c1=O)OCO3 | -1.56% |
| Cc1cc(C(F)(F)F)nc(SCC(=O)Nc2nccs2)n1 | -6.74% |
| COc1ccc(N2CCN(CCNS(=O)(=O)c3ccc(C(C)(C)C)cc3)CC2)cc1 | 5.09% |
| C[C@H]1O[C@@H](O[C@H]2[C@@H](O)C[C@H](O[C@H]3[C@@H](O)C[C@H](O[C@H]4CC[C@]5(C)C6C[C@@H](O)[C@]7(C)[C@@H](C8=CC(=O)OC8)CC[C@]7(O)C6CC[C@@H]5C4)O[C@@H]3C)O[C@@H]2C)C[C@H](O)[C@@H]1O (some centres undefined) | 2.73% |
| Cc1cc(NC(=O)CSc2nc3cc(Cl)ccc3c(=O)n2Cc2ccco2)no1 | 20.1% (active) |
| CC1(C)OC[C@@H](COC(=O)CCc2ccc(OC[C@@H](O)CNCCNC(=O)N3CCOCC3)cc2)O1 | 0.02% |
| CC(C)CCSc1ncnc2c1oc1nc3c(cc12)COC(C)(C)C3 | 0.04% |
| CC1=CC[C@H](C(C)(C)O)CC1 | 1.53% |
| COC(=O)[C@]12CCCCC=C1N(Cc1ccccc1)C(=O)[C@H](CC(=O)NCc1ccc(C)o1)C2 | -2.87% |
| CCCn1c(O)c(CN2CCCC(C)C2)c(C)c(C#N)c1=O (centres undefined) | 8.88% |
| COc1ccc(-c2csc3ncnc(Oc4ccc5c(C)cc(=O)oc5c4)c23)cc1 | 3.46% |
| CCOc1ccc(NC(=O)CN(C)C(=O)CCSc2ccc(F)cc2)cc1OCC | -6.91% |
| Cc1ccc(NC(=O)c2cc(C)nn2-c2ccccc2)c(C)c1 | 2.36% |
| Cc1cc(Br)cn2c(Cc3ccccc3C(F)(F)F)c(-c3ccc(C#N)cc3)nc12 | 16.1% |
| Cc1nonc1OCCn1nnnc1N | 0.14% |
| O=C1Nc2ccccc2C1=NN=Cc1ccco1 | -0.74% |

| Compound | activity |
| --- | --- |
| O=C(CN1CCC(NC(=O)NCc2ccccc2)CC1)Nc1ccc2c(c1)OCCO2 | -2.38% |
| CC1(Cc2cccc(C#N)c2)C(=O)Nc2ccc(-c3cccc(C(F)(F)F)c3)cc21 (centres undefined) | 0.78% |
| Cc1cc(/C=C(/C#N)C(=O)Nc2ccc(Cl)cc2)c(C)n1-c1cccnc1 | 23.3% (active) |
| CCOc1cc(-c2cc(-c3ccc(OC)cc3)nc(N)c2C#N)ccc1O | 31.7% (active) |
| CC(=O)C1=C(C)N(Cc2ccc(Cl)cc2)C(=S)NC1c1ccc(F)cc1 (centres undefined) | 0.1% |
| Cc1nnc(OCC(=O)NCCC2=CCCCC2)c2ccccc12 | -2.75% |
| Cc1noc(C)c1CCC(=O)O | 4.26% |
| CCCCCCCCCCCCCCCCO | 2.41% |
| c1cncc(CNc2ccnc(-c3ccc4c(c3)OCO4)n2)c1 | 3.58% |
| Cc1nc2cc(NC(=O)CSc3nc4c(C)cccc4cc3C#N)ccc2s1 | 95.7% (active) |
| Cc1ccc(C(=O)Nc2nnc(-c3cccs3)s2)cc1C | 22.5% (active) |
| FC(F)(F)c1cccc(NC(=S)OC2CCC23CCC(c2ccccc2)CC3)c1 (centres undefined) | 5.79% |
| CCCCCC1CC(COc2ccccc2)OC1=O (centres undefined) | 3.77% |
| CCc1cc(=O)oc2c(C)c(OCC(=O)N3CC[C@@]4(O)CCCC[C@H]4C3)ccc12 | 2.4% |
| O=C(COC(=O)c1cc([N+](=O)[O-])ccc1NCc1ccccc1)NC1CCCCC1 | -4.56% |
| COc1ccc(Cl)cc1-n1c(C)cc(C(=O)OCC(=O)N2CC(=O)Nc3ccccc32)c1C | -0.59% |
| O=C(Nc1nnc(-c2ccccc2F)s1)c1ccccc1F | 23.9% (active) |
| CC(=O)c1ccc(N2CCN(S(=O)(=O)c3ccc4c(c3)CC(=O)N4C)CC2)cc1 | 1.85% |
| COc1ccc(CN(CCN2CCOCC2)C(=O)c2ccc(C)cc2)cc1OC | -7.19% |
| CCCNC(=O)Nc1ccc2c(c1)C(=O)N(C)[C@H]1CC[C@H](CC(=O)NCC3CCCCC3)O[C@@H]1CO2 | 119% (active) |
| CSc1ccc(-c2c(C#N)c(N)nc3c2c(C)nn3-c2ccccc2)cc1 | 59.1% (active) |
| CCC(C)C1(C2CCCC2)NC(=O)NC1=O (centres undefined) | 16.3% (active) |
| CN(C)S(=O)(=O)c1ccc(N2CCCC2)c(C(=O)Nc2cccc(F)c2)c1 | 6.34% |

| Compound | activity |
| --- | --- |
| COc1ccc(C(=O)CN2C(=O)NC3(CCc4ccccc43)C2=O)c(OC)c1 (centres undefined) | 6.28% |
| O=C1CC(C(=O)O)NC(=S)N1 (centres undefined) | -0.01% |
| CN(C)S(=O)(=O)c1ccc(N2CCCC2)c(C(=O)Nc2ccc(Br)cc2F)c1 | 23.1% (active) |
| CCCCCC(=O)Nc1ccc(-c2cn3cccnc3n2)cc1 | -0.67% |
| O=S(=O)(c1ccc(Br)cc1)c1nc(-c2ccccc2)oc1NCc1cccnc1 | 27.6% (active) |
| Cc1ccc2nc(-c3ccc(NC(=O)CN(C)S(=O)(=O)c4ccccc4)cc3)sc2c1 | 8.26% |
| COc1cc2c(cc1OC)[C@@H](Cc1cc(OC)c(OC)c(OC)c1)[N+](C)(CCCOC(=O)CC/C=C/CCC(=O)OCCC[N+]1(C)CCc3cc(OC)c(OC)cc3[C@H]1Cc1cc(OC)c(OC)c(OC)c1)CC2 (some centres undefined) | 4.74% |
| Cc1sc2ncnc(N3CCC(C(=O)Nc4nc5ccc(Cl)cc5s4)CC3)c2c1C | 42.2% (active) |
| CC(C)CCn1c(=O)c2c(nc3n2CCCN3Cc2ccccc2)n(C)c1=O | -1.34% |
| Cc1cccc(N(CC(=O)Nc2ccc(-c3nc4ccc(C)cc4s3)cc2)S(C)(=O)=O)c1 | 35.6% (active) |
| Cc1ccn2c(=O)nc(SCC(=O)NCc3ccc4c(c3)OCO4)nc2c1 | -6.16% |
| CCOc1ncccc1C(=O)N(CC)CC(=O)Nc1ccc(NC(C)=O)cc1 | -1.37% |
| Nc1nc(/C(=C/CC(=O)O)C(=O)N[C@@H]2C(=O)N3C(C(=O)O)=CCS[C@H]23)cs1 | -0.02% |
| COc1ccc(CCNc2nc3ccc(C)cc3n3cnnc23)cc1OC | 41.9% (active) |
| C=CCNC(=O)C12CC3CC(C1)CC(C(=O)NCC=C)(C3)C2 | 1.74% |
| C=CCC1(CC=C)CCCN1C(=O)c1cc(COc2ccc(-n3cncn3)cc2)on1 | 3.62% |
| CS(=O)(=O)c1ccc2nc(NC(=O)c3ccc(N4CCCC4=O)cc3)sc2c1 | 41.6% (active) |
| C[C@@H](CN1C2=NC[C@@H](Cc3ccccc3)N2C[C@H]1Cc1ccc(O)cc1)NC(=O)CCC1CCCCC1 | -3.34% |
| COc1ccc(CNC(=O)c2cc(=O)c3c(C)cc(C)cc3o2)cc1 | -1.71% |
| CCn1c(=O)c2ccccc2n(CC(=O)N2CCCc3ccccc32)c1=O | -3.6% |
| Cc1ccc(-n2c(SCC(=O)NCCC3=CCCCC3)nc3n[nH]c(C)c3c2=N)cc1Cl | 34.3% (active) |
| CC(C)C[C@@H]1Cc2[nH][nH]c(=O)c2[C@H](CCc2ccccc2)O1 | -3.25% |
| O=C1CC2(CCCC2)Oc2ccc(Cl)cc21 | 1.88% |

| Compound | activity |
| --- | --- |
| COc1ccc2sc(-c3ccc(S(C)(=O)=O)cc3)c(-c3ccc(C(N)=O)cc3)c2c1 | 29.1% (active) |
| CCOC(=O)c1cc(S(=O)(=O)NCCc2ccc(OC)c(OC)c2)cn1C | 1.86% |
| CO/N=C(\C(=O)N[C@@H]1C(=O)N2C(C(=O)O)=CCS[C@H]12)c1csc(N)n1 | -1.64% |
| COc1cc(NS(=O)(=O)c2ccc(NC(=O)c3ccc(S(=O)(=O)N4CCCCC4)cc3)cc2)ncn1 | -7.53% |
| O=C(NCCCc1ccccc1)[C@H](Cc1ccccc1)NC1(C(=O)NCCc2c[nH]c3ccccc23)CCC1 | 1.61% |
| CCc1c(-c2ccc(F)cc2)ncn1Cc1cccc(-c2ccccc2)c1 | -5.19% |
| CCc1ccccc1NC(=O)CSc1nnc(-c2cccs2)o1 | -8.53% |
| COc1ccc(CN2C(=O)C(CC(=O)NCCCCc3ccccc3)CC(C(=O)N3CCOCC3)=C2C)cc1 (centres undefined) | 0.56% |
| Cc1c[nH]c2cccc(-c3ccc(Cl)cc3)c12 | 4.69% |
| Cc1ccc(S(=O)(=O)N(Cc2cc3ccccc3[nH]c2=O)CC2CCCO2)cc1 (centres undefined) | -1.97% |
| CC(=O)c1cc(C#N)c(SCC(=O)Nc2nccs2)nc1C | 30.9% (active) |
| CCN(CC)S(=O)(=O)c1ccc(OC(C)C)c(N)c1 | -2.29% |
| COc1ccc(-n2c(SCC(=O)Nc3ccccc3-c3ccccc3)nnc2-c2cccnc2)cc1 | -5.08% |
| CCN(CC)c1ccc2cc(C(N)=O)/c(=N\NC(=O)c3ccncc3)oc2c1 | 35.1% (active) |
| Clc1ccc(Cl)c(Oc2ccc(Oc3nc(Cl)ccc3Cl)cc2)n1 | -2% |
| COc1ccc(CCNC(=O)CSc2nnc3ccc(-c4ccncc4)nn23)cc1 | 2.33% |
| CSCC[C@H](NC(=O)N1CCn2c1nc1ccccc12)C(=O)NC1CCCCC1 | 0.83% |
| N#Cc1ccc(C(=O)OCC(=O)NC(=O)NC2CCCCC2)cc1 | -4.11% |
| Cc1ccccc1NC(=O)C1CCN(c2ncccn2)CC1 | 4.79% |
| COc1ccc(CNC(=O)CN2CCC(n3nnc4cc(F)ccc43)CC2)cc1 | 0.03% |
